Experimental data taken from PubChem BioAssay AID1159580 (chemical genetic matrix, 2015).
“And” between values parts separate entries of the source, which are not always exact repeats. Equal entries are not always repeated. Hit rate of the full screen: of about 5,500 compounds, about 2,000 (36%) were called active. Inconclusive results (about 18%) are left out. No stated cut-off is given here; in the data, active means normalized growth mostly below about 0.91 (no sharp cut-off); inconclusive means no clear call, values can overlap the other calls; inactive means mostly above about 0.92. The list shows a part of the results. Some structures have more than one record in an assay (separate samples or runs), and their calls can disagree.

Test: chemical genetic growth profiling, strain panel (AID 1159580);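 further: tested at 20 µM; growth read once vehicle control cultures reached saturation at 30 °C; 1 = growth at the plate median or of vehicle wells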
Details: growth OD

Measured: normalized growth

CCN(CC)CCCC(C)Nc1c2ccc(Cl)cc2nc2ccc(OC)cc12 (stereo unspecified)
active: S. cerevisiae deletion strains, locus YJR075W, strain HOC1, stronger effect = lower value 0.813 | S. cerevisiae deletion strains, locus YKL009W, strain mrt4, stronger effect = lower value 0.863 | S. cerevisiae deletion strains, locus YKL085W, strain MDH1 (second series), stronger effect = lower value 0.93 | S. cerevisiae deletion strains, locus YKL085W, strain MDH1, stronger effect = lower value 0.93 | S. cerevisiae deletion strains, locus YKL190W, strain CNB1, stronger effect = lower value 0.79 | S. cerevisiae deletion strains, locus YKR001C, strain vps1, stronger effect = lower value 0.616 | S. cerevisiae deletion strains, locus YLL001W, strain dnm1, stronger effect = lower value 0.902 | S. cerevisiae deletion strains, locus YLR058C, strain SHM2, stronger effect = lower value 0.524 | S. cerevisiae deletion strains, locus YLR102C, strain apc9, stronger effect = lower value 0.855 | S. cerevisiae deletion strains, locus YLR113W, strain HOG1, stronger effect = lower value 0.741 | S. cerevisiae deletion strains, locus YLR268W, strain sec22, stronger effect = lower value 0.717 | S. cerevisiae deletion strains, locus YLR330W, strain CHS5, stronger effect = lower value 0.883 | S. cerevisiae deletion strains, locus YLR342W, strain FKS1 (second series), stronger effect = lower value 0.632 | S. cerevisiae deletion strains, locus YML032C, strain rad52, stronger effect = lower value 0.544 | S. cerevisiae deletion strains, locus YML124C, strain tub3, stronger effect = lower value 0.858 | S. cerevisiae deletion strains, locus YMR223W, strain ubp8, stronger effect = lower value 0.508 | S. cerevisiae deletion strains, locus YNL067W, strain RPL9B, stronger effect = lower value 0.703 | S. cerevisiae deletion strains, locus YNL153C, strain GIM3, stronger effect = lower value 0.819 | S. cerevisiae deletion strains, locus YNL183C, strain NPR1, stronger effect = lower value 0.644 | S. cerevisiae deletion strains, locus YNL233W, strain BNI4, stronger effect = lower value 0.756 | S. cerevisiae deletion strains, locus YNL307C, strain MCK1, stronger effect = lower value 0.622 | S. cerevisiae deletion strains, locus YNL322C, strain KRE1, stronger effect = lower value 0.794 | S. cerevisiae deletion strains, locus YNR052C, strain pop2, stronger effect = lower value 0.821 | S. cerevisiae deletion strains, locus YOL012C, strain htz1 2.88 [resistant] | S. cerevisiae deletion strains, locus YOL147C, strain pex11, stronger effect = lower value 0.6 | S. cerevisiae deletion strains, locus YOR061W, strain CKA2, stronger effect = lower value 0.71 | S. cerevisiae deletion strains, locus YOR069W, strain VPS5, stronger effect = lower value 0.848 | S. cerevisiae deletion strains, locus YOR144C, strain elg1, stronger effect = lower value 0.776 | S. cerevisiae deletion strains, locus YOR184W, strain ser1, stronger effect = lower value 0.59 | S. cerevisiae deletion strains, locus YOR231W, strain MKK1, stronger effect = lower value 0.686 | S. cerevisiae deletion strains, locus YOR290C, strain snf2, stronger effect = lower value 0.8 | S. cerevisiae deletion strains, locus YOR316C, strain cot1, stronger effect = lower value 0.751 | S. cerevisiae deletion strains, locus YPL055C, strain LGE1, stronger effect = lower value 0.746 | S. cerevisiae deletion strains, locus YPL241C, strain CIN2, stronger effect = lower value 0.914 | S. cerevisiae deletion strains, locus YPL256C, strain CLN2, stronger effect = lower value 0.797 | S. cerevisiae deletion strains, locus YPR167C, strain met16, stronger effect = lower value 0.866 | S. cerevisiae deletion strains, strain wtn01, stronger effect = lower value 0.665 | S. cerevisiae strains, strain wild type, stronger effect = lower value 0.755
inactive: S. cerevisiae deletion strains, locus YKL068W, stronger effect = lower value 1 | S. cerevisiae deletion strains, locus YKL160W, strain elf1, stronger effect = lower value 0.931 | S. cerevisiae deletion strains, locus YKR026C, strain gcn3, stronger effect = lower value 1.04 | S. cerevisiae deletion strains, locus YKR091W, strain srl3, stronger effect = lower value 1.02 | S. cerevisiae deletion strains, locus YLL026W, stronger effect = lower value 1.02 | S. cerevisiae deletion strains, locus YLL041C, strain sdh2, stronger effect = lower value 1.03 | S. cerevisiae deletion strains, locus YLR027C, strain aat2, stronger effect = lower value 0.964 | S. cerevisiae deletion strains, locus YLR039C, strain RIC1, stronger effect = lower value 0.949 | S. cerevisiae deletion strains, locus YLR221C, strain rsa3, stronger effect = lower value 0.993 | S. cerevisiae deletion strains, locus YLR258W, strain gsy2, stronger effect = lower value 0.954 | S. cerevisiae deletion strains, locus YLR262C, strain YPT6 (second series), stronger effect = lower value 0.992 | S. cerevisiae deletion strains, locus YLR262C, strain YPT6, stronger effect = lower value 0.945 | S. cerevisiae deletion strains, locus YLR320W, strain mms22, stronger effect = lower value 0.973 | S. cerevisiae deletion strains, locus YLR342W, strain FKS1, stronger effect = lower value 1.01 | S. cerevisiae deletion strains, locus YLR357W, strain rsc2, stronger effect = lower value 1.07 | S. cerevisiae deletion strains, locus YLR370C, strain arc18, stronger effect = lower value 0.955 | S. cerevisiae deletion strains, locus YLR371W, strain rom2, stronger effect = lower value 0.93 | S. cerevisiae deletion strains, locus YLR384C, strain iki3, stronger effect = lower value 1.04 | S. cerevisiae deletion strains, locus YLR418C, strain cdc73, stronger effect = lower value 0.959 | S. cerevisiae deletion strains, locus YML016C, strain PPZ1, stronger effect = lower value 1.01 | S. cerevisiae deletion strains, locus YML120C, strain ndi1, stronger effect = lower value 0.995 | S. cerevisiae deletion strains, locus YMR058W, strain fet3, stronger effect = lower value 0.961 | S. cerevisiae deletion strains, locus YMR078C, strain ctf18, stronger effect = lower value 0.954 | S. cerevisiae deletion strains, locus YMR125W, strain sto1, stronger effect = lower value 0.989 | S. cerevisiae deletion strains, locus YMR129W, stronger effect = lower value 1.04 | S. cerevisiae deletion strains, locus YMR205C, strain PFK2, stronger effect = lower value 0.973 | S. cerevisiae deletion strains, locus YMR231W, strain pep5, stronger effect = lower value 1.02 | S. cerevisiae deletion strains, locus YMR263W, strain SAP30, stronger effect = lower value 0.948 and 0.979 | S. cerevisiae deletion strains, locus YMR307W, strain GAS1, stronger effect = lower value 1.15 and 0.985 | S. cerevisiae deletion strains, locus YNL071W, strain lat1, stronger effect = lower value 1.02 | S. cerevisiae deletion strains, locus YNL175C, strain NOP13, stronger effect = lower value 0.992 | S. cerevisiae deletion strains, locus YNL197C, strain WHI3, stronger effect = lower value 1 | S. cerevisiae deletion strains, locus YNL209W, strain ssb2, stronger effect = lower value 0.985 | S. cerevisiae deletion strains, locus YNL224C, strain SQS1, stronger effect = lower value 0.959 | S. cerevisiae deletion strains, locus YNL248C, strain rpa49, stronger effect = lower value 1.01 | S. cerevisiae deletion strains, locus YNL250W, strain rad50, stronger effect = lower value 0.952 | S. cerevisiae deletion strains, locus YNL271C, strain bni1, stronger effect = lower value 1.02 | S. cerevisiae deletion strains, locus YNL298W, strain CLA4, stronger effect = lower value 1 | S. cerevisiae deletion strains, locus YNL322C, strain KRE1 (second series), stronger effect = lower value 1.01 | S. cerevisiae deletion strains, locus YNR049C, strain mso1, stronger effect = lower value 1.04 | S. cerevisiae deletion strains, locus YOL006C, strain TOP1, stronger effect = lower value 0.847 | S. cerevisiae deletion strains, locus YOR001W, strain rrp6, stronger effect = lower value 0.966 | S. cerevisiae deletion strains, locus YOR070C, strain gyp1, stronger effect = lower value 0.985 | S. cerevisiae deletion strains, locus YOR080W, strain dia2, stronger effect = lower value 1.03 | S. cerevisiae deletion strains, locus YOR083W, strain WHI5 (second series), stronger effect = lower value 0.955 | S. cerevisiae deletion strains, locus YOR083W, strain WHI5, stronger effect = lower value 0.97 | S. cerevisiae deletion strains, locus YOR106W, strain vam3, stronger effect = lower value 0.916 | S. cerevisiae deletion strains, locus YOR136W, strain idh2, stronger effect = lower value 0.928 | S. cerevisiae deletion strains, locus YOR265W, strain rbl2, stronger effect = lower value 1.02 | S. cerevisiae deletion strains, locus YOR270C, strain vph1, stronger effect = lower value 0.996 | S. cerevisiae deletion strains, locus YPL051W, strain arl3, stronger effect = lower value 0.961 | S. cerevisiae deletion strains, locus YPL078C, strain atp4, stronger effect = lower value 0.936 | S. cerevisiae deletion strains, locus YPL106C, strain sse1, stronger effect = lower value 0.984 | S. cerevisiae deletion strains, locus YPL240C, strain hsp82, stronger effect = lower value 0.998 | S. cerevisiae deletion strains, locus YPR119W, strain clb2, stronger effect = lower value 0.946 | S. cerevisiae deletion strains, locus YPR141C, strain kar3, stronger effect = lower value 1.04 | S. cerevisiae deletion strains, locus YPR163C, strain tif3, stronger effect = lower value 1.02
0.743 (active) and 0.988 (inactive): S. cerevisiae deletion strains, locus YNL128W, strain TEP1, stronger effect = lower value
